The source of these data is PubChem BioAssay (EPA / NIEHS).

Assay [1] deals with human Thromboxane A2 Receptor (TXA2), TBXA2R (gene 6915) (UniProt P21731). The experiment in a line: NVS_GPCR_hTXA2: NovaScreen (NVS) G Protein-Coupled Receptor Assay for human Thromboxane A2 Receptor (TXA2) (AID 2283282).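 Further: actives reduce bound radioligand signal relative to DMSO baseline.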 A digest of the protocol:
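Cell-free radioligand binding with human platelet-derived receptor; 1 h after dosing, filter-based scintillation counting, loss of signal vs DMSO. Primary screen in duplicate at 25 uM.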

Assay [2] deals with human Opioid Receptor Delta 1 (Opiate D1), OPRD1 (gene 4985) (UniProt P41143). The experiment in a line: NVS_GPCR_hOpiate_D1: NovaScreen (NVS) G Protein-Coupled Receptor Assay for human Opioid Receptor Delta 1 (Opiate D1) (AID 2283280). In a few lines: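 Radioligand displacement on membranes from CHO cells expressing the receptor, read by filter scintillation counting 1 h after dosing. Duplicate single-point screen at 25 uM, then concentration series for actives; loss of signal versus DMSO.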

The target of assay [3] is guinea pig Serotonin, 5-Hydroxytryptamine Receptor 4 (5HT4), HTR4 (gene 100135548) (UniProt O70528). The experiment in a line: NVS_GPCR_g5HT4: NovaScreen (NVS) G Protein-Coupled Receptor Assay for guinea pig Serotonin, 5-Hydroxytryptamine Receptor 4 (5HT4) (AID 2283294). A digest of the protocol:
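Guinea pig striatal membranes; radioligand competitive displacement, filtration and scintillation counting after 1 h. Primary screen in duplicate at 25 uM; actives then tested in concentration series; loss of binding signal fitted relative to DMSO.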

Assay [4] deals with mouse Cholecystokinin, CCK1 Receptor (CCKA), Cckar (gene 12425) (UniProt O08786). The assay can be described thus: NVS_GPCR_mCCKAPeripheral: NovaScreen (NVS) G Protein-Coupled Receptor Assay for mouse Cholecystokinin, CCK1 Receptor (CCKA) (AID 2283285). A digest of the protocol: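 Radioligand competitive displacement on mouse pancreatic membranes, 2 h incubation; filter-based scintillation counting, loss of signal versus DMSO. Single-concentration screen at 25 uM in duplicate, actives retested in concentration-response up to 50 uM.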

The target of assay [5] is rat Serotonin, 5-Hydroxytryptamine Receptor 1 (5HT1), Non-Selective Binding, Htr1a (gene 24473) (UniProt P19327). The experiment in a line: NVS_GPCR_r5HT1_NonSelective: NovaScreen (NVS) G Protein-Coupled Receptor Assay for rat Serotonin, 5-Hydroxytryptamine Receptor 1 (5HT1), Non-Selective Binding (AID 2283286). In a few lines: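 Rat cortical membranes, radioligand displacement, 1 h incubation, read by filter scintillation. Primary screen in duplicate at 25 uM. Hits (e.g. ≥30% inhibition) went to concentration-response up to 50 uM, fitted as loss of binding versus DMSO.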

The subject of assay [6] is 5-hydroxytryptamine receptor 2C (pig). The assay can be described thus: NVS_GPCR_p5HT2C: NovaScreen (NVS) G Protein-Coupled Receptor Assay for pig Serotonin, 5-Hydroxytryptamine Receptor 2C (5HT2C) (AID 2283288). A digest of the protocol:
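Pig choroid plexus membranes; radioligand competitive binding, filter-based scintillation counting, read 1 h after dosing. Primary screen in duplicate at 25 uM; actives then run as concentration series; loss of signal versus DMSO baseline.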

In assay [7] the target is rat Adrenergic, Alpha 1, Non-selective Receptor (Adra1), Adra1a (gene 29412) (UniProt P43140). The assay can be described thus: NVS_GPCR_rAdra1_NonSelective: NovaScreen (NVS) G Protein-Coupled Receptor Assay for rat Adrenergic, Alpha 1, Non-selective Receptor (Adra1) (AID 2283289). In a few lines: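 Rat forebrain membranes; radioligand displacement read by filter-based scintillation counting 1 h after dosing. Primary screen in duplicate at 25 uM; hits (e.g. ≥30% inhibition) rerun as concentration–response to 50 uM max. Fitted versus DMSO.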

The target of assay [8] is human Opioid Receptor Mu (Opiate Mu), OPRM1 (gene 4988) (UniProt P35372). The assay can be described thus: NVS_GPCR_hOpiate_mu: NovaScreen (NVS) G Protein-Coupled Receptor Assay for human Opioid Receptor Mu (Opiate Mu) (AID 2283290).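 Further: hits lower bound tracer signal versus DMSO meaning displacement of the ligand.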 In a few lines:
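Primary screen in duplicate at 25 uM, with actives followed in concentration series. CHO-derived receptor membranes, cell-free; bound radioligand read by scintillation counting after filtration at 2.5 h, decrease scored against DMSO.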

The target of assay [9] is rat Serotonin, 5-Hydroxytryptamine Receptor (5HT), Non-Selective Binding, Htr1a (gene 24473) (UniProt P19327). The experiment in a line: NVS_GPCR_r5HT_NonSelective: NovaScreen (NVS) G Protein-Coupled Receptor Assay for rat Serotonin, 5-Hydroxytryptamine Receptor (5HT), Non-Selective Binding (AID 2283295). In a few lines:
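Radioligand displacement on rat cortical membranes, 1 h incubation, filter-based scintillation counting. Primary duplicates at 25 uM, actives retested in concentration series; loss of signal fitted against DMSO as baseline.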

Assay [10] addresses rat Adrenergic, Alpha 1A Receptor (Adra1A), Adra1a (gene 29412) (UniProt P43140). The assay can be described thus: NVS_GPCR_rAdra1A: NovaScreen (NVS) G Protein-Coupled Receptor Assay for rat Adrenergic, Alpha 1A Receptor (Adra1A) (AID 2283296). A digest of the protocol: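 Rat cortical membranes pretreated with chlorethyl clonidine; competitive radioligand displacement, 1 h. Filter-based scintillation counting. Primary screen in duplicate at 25 uM, actives followed in concentration series.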

Assay [11] has as its system rat Adrenergic, Alpha 1B Receptor (Adra1B), gene 24173. The experiment in a line: NVS_GPCR_rAdra1B: NovaScreen (NVS) G Protein-Coupled Receptor Assay for rat Adrenergic, Alpha 1B Receptor (Adra1B) (AID 2283297). A digest of the protocol:
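Rat liver membranes, radioligand displacement with filter-based scintillation detection, 1 h incubation. Primary screen in duplicate at 25 uM; actives retested in concentration series; activity relative to DMSO.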

Assay [12] has as its target rat Adrenergic Receptor, Alpha 2 (Adra2), Non-selective Binding, Adra2a (gene 25083) (UniProt P22909). The experiment in a line: NVS_GPCR_rAdra2_NonSelective: NovaScreen (NVS) G Protein-Coupled Receptor Assay for rat Adrenergic Receptor, Alpha 2 (Adra2), Non-selective Binding (AID 2283299). In a few lines: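 Rat cortical membranes, radioligand competitive displacement read by filter-based scintillation counting 1.25 hours after dosing. Primary screen in duplicate at 25 uM; actives followed up in concentration series.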

Assay [13] concerns the target human Orphanin, Opioid Related Nociceptin Receptor 1 (ORL1), OPRL1 (gene 4987) (UniProt P41146). The experiment in a line: NVS_GPCR_hORL1: NovaScreen (NVS) G Protein-Coupled Receptor Assay for human Orphanin, Opioid Related Nociceptin Receptor 1 (ORL1) (AID 2283283). A digest of the protocol: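 Filter-based radioligand displacement with receptor extracted from HEK293 cells, read 1 hour after dosing by scintillation counting. Duplicate single-point screen at 25 uM; qualifying chemicals then run in concentration-response to 50 uM, analysed relative to DMSO.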

In assay [14] the target is guinea pig Bradykinin Receptor B2 (BK2), BDKRB2 (gene 100135486) (UniProt O70526). The assay can be described thus: NVS_GPCR_gBK2: NovaScreen (NVS) G Protein-Coupled Receptor Assay for guinea pig Bradykinin Receptor B2 (BK2) (AID 2283292). In a few lines:
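Radioligand displacement on guinea pig ileum membranes for 1 h, read by filter-based scintillation counting; loss of signal relative to DMSO. Compounds were screened in duplicate at 25 uM, and those passing the threshold were retested in concentration-response up to 50 uM.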

For assay [15], the target named is mouse Cholecystokinin, CCK2 Receptor (CCKB), Cckbr (gene 12426) (UniProt P56481). The assay can be described thus: NVS_GPCR_mCKKBCentral: NovaScreen (NVS) G Protein-Coupled Receptor Assay for mouse Cholecystokinin, CCK2 Receptor (CCKB) (AID 2283293). In a few lines: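 Radioligand displacement binding on mouse forebrain membranes, 2 h exposure, filter-based scintillation counting. Primary screen in duplicate at 25 uM; actives (e.g. ≥30% inhibition) retested in concentration-response up to 50 uM; loss of binding signal relative to DMSO.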

Assay [16] addresses rat Adrenergic Receptor, Beta (Adrb), Non-selective Binding, Adrb1 (gene 24925) (UniProt P18090). The assay can be described thus: NVS_GPCR_rAdrb_NonSelective: NovaScreen (NVS) G Protein-Coupled Receptor Assay for rat Adrenergic Receptor, Beta (Adrb), Non-selective Binding (AID 2283298). In a few lines:
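Non-selective beta-adrenergic radioligand binding in rat cortical membranes, 1 h incubation, filter-based scintillation read-out. Primary screen 25 uM in duplicate; hits retested in concentration-response up to 50 uM, DMSO baseline.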

Assay [17] addresses rat Histamine Receptor (H3), Hrh3 (gene 85268) (UniProt Q9QYN8). The assay can be described thus: NVS_GPCR_rH3: NovaScreen (NVS) G Protein-Coupled Receptor Assay for rat Histamine Receptor (H3) (AID 2283303). In a few lines: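 Rat forebrain membranes incubated 1 h with compound; radioligand displacement measured by filter-based scintillation counting. Single-concentration duplicates at 25 µM, then concentration-response up to 50 µM, relative to DMSO.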

The structures appear in SMILES notation. Records with an inconclusive call do not appear. Calls of active or inactive are those of the source. How the source made its calls: active means hit-call score of the fitted dose curve at least 0.9, where 1 is the maximum; inconclusive means response in the unintended direction; inactive means score below 0.9.

Chain of guinea pig Serotonin, 5-Hydroxytryptamine Receptor 4 (5HT4), HTR4 (gene 100135548) (O70528 whole entry, looked up): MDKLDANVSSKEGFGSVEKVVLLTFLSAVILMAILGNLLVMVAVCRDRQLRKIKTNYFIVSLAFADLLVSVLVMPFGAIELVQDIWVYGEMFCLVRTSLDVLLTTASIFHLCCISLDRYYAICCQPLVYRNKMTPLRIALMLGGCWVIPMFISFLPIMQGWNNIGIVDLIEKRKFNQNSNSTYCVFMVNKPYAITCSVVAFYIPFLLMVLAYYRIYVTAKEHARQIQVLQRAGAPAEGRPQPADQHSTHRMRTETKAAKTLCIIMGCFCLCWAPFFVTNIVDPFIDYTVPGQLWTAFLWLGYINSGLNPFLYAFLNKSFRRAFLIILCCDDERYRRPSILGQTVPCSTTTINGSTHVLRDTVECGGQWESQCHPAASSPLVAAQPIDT
Chain of human Opioid Receptor Delta 1 (Opiate D1), OPRD1 (gene 4985) (P41143 whole entry, looked up): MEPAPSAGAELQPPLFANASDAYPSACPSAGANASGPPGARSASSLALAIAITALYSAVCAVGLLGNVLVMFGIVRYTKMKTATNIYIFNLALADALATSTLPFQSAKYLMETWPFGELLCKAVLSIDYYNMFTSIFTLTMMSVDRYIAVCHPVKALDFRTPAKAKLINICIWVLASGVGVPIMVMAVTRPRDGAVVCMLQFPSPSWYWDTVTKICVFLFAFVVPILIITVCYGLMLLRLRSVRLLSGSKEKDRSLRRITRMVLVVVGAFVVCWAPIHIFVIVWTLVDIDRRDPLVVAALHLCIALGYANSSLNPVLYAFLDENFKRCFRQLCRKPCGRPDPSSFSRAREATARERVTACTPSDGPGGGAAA
Chain of mouse Cholecystokinin, CCK1 Receptor (CCKA), Cckar (gene 12425) (O08786 whole entry, looked up): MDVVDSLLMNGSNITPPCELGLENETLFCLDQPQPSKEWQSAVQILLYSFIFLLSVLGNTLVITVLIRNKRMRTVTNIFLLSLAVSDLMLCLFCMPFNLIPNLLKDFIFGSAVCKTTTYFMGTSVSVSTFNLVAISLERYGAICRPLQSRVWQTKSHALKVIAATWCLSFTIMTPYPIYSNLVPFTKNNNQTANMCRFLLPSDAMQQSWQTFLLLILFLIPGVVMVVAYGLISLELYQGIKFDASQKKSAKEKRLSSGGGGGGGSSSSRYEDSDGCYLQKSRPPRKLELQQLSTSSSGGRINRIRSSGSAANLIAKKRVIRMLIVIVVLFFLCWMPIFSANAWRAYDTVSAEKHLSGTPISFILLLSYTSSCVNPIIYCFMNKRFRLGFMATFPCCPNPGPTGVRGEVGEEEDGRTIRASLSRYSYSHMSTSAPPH
Chain of rat Adrenergic Receptor, Alpha 2 (Adra2), Non-selective Binding, Adra2a (gene 25083) (P22909 whole entry, looked up): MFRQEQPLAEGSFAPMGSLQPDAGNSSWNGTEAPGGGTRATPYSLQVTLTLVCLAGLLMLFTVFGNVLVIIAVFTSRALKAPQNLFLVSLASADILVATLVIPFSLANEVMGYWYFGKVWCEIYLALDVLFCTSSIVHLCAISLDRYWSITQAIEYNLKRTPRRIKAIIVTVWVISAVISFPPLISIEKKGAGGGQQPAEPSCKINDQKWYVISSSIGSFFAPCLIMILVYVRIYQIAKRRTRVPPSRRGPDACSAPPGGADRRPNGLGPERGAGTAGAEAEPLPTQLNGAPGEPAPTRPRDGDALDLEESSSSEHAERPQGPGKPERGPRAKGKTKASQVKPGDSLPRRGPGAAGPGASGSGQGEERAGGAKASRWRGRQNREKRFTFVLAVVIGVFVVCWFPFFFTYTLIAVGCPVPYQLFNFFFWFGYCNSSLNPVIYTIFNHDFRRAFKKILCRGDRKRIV
Chain of rat Serotonin, 5-Hydroxytryptamine Receptor (5HT), Non-Selective Binding, Htr1a (gene 24473) (P19327 whole entry, looked up): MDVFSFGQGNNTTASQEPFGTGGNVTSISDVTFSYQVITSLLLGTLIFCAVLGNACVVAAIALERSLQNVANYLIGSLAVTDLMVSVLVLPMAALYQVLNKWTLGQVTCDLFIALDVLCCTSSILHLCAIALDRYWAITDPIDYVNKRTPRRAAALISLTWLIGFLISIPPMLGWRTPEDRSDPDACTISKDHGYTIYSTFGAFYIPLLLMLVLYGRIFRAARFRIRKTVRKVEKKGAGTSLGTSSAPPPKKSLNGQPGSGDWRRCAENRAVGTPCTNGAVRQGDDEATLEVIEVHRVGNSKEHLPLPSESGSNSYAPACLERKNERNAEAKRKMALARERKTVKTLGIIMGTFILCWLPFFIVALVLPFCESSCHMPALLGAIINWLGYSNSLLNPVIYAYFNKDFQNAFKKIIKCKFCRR
Chain of human Opioid Receptor Mu (Opiate Mu), OPRM1 (gene 4988) (P35372 whole entry, looked up): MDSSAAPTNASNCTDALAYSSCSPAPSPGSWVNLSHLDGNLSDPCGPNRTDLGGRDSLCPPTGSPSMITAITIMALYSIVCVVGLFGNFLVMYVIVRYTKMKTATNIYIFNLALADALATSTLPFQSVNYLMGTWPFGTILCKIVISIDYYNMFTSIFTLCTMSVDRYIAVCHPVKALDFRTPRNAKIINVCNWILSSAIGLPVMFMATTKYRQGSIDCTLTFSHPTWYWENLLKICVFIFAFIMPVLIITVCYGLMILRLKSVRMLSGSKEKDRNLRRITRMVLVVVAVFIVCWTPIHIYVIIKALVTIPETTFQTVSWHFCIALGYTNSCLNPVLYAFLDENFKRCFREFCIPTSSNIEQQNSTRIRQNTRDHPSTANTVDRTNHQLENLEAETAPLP
Chain of rat Adrenergic, Alpha 1, Non-selective Receptor (Adra1), Adra1a (gene 29412) (P43140 whole entry, looked up): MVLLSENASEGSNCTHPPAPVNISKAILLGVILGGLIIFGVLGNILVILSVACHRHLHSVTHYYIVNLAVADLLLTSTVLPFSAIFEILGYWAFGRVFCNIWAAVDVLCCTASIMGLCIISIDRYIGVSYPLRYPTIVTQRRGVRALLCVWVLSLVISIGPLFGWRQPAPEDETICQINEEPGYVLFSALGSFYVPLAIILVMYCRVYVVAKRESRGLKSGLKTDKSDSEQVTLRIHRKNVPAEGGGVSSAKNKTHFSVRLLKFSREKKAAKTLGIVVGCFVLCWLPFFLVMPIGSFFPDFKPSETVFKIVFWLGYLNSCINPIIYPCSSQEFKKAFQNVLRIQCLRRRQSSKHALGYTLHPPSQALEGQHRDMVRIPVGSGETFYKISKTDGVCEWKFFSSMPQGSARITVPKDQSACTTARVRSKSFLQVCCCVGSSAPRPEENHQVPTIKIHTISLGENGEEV
Chain of rat Adrenergic, Alpha 1A Receptor (Adra1A), Adra1a (gene 29412) (P43140 whole entry, looked up): as above
Chain of human Thromboxane A2 Receptor (TXA2), TBXA2R (gene 6915) (P21731 whole entry, looked up): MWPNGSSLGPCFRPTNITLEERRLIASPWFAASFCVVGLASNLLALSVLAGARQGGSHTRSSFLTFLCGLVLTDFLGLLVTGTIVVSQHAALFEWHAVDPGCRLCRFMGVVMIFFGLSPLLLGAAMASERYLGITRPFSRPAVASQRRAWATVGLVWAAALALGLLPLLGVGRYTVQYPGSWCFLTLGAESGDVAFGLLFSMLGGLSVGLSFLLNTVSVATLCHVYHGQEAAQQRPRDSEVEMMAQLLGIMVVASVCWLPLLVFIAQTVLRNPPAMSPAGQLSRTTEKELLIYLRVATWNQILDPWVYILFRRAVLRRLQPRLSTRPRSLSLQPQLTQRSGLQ
Chain of rat Histamine Receptor (H3), Hrh3 (gene 85268) (Q9QYN8 whole entry, looked up): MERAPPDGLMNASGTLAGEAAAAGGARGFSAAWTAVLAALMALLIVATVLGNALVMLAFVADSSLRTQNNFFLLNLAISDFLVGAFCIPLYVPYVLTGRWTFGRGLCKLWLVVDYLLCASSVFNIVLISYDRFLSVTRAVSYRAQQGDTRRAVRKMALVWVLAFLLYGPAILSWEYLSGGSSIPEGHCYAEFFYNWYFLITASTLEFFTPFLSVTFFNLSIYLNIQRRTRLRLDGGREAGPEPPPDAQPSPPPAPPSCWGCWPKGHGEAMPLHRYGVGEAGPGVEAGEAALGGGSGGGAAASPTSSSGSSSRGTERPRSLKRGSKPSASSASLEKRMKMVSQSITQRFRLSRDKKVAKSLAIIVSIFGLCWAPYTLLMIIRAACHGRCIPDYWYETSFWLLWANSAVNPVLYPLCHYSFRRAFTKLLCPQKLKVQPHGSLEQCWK
Chain of rat Adrenergic Receptor, Beta (Adrb), Non-selective Binding, Adrb1 (gene 24925) (P18090 whole entry, looked up): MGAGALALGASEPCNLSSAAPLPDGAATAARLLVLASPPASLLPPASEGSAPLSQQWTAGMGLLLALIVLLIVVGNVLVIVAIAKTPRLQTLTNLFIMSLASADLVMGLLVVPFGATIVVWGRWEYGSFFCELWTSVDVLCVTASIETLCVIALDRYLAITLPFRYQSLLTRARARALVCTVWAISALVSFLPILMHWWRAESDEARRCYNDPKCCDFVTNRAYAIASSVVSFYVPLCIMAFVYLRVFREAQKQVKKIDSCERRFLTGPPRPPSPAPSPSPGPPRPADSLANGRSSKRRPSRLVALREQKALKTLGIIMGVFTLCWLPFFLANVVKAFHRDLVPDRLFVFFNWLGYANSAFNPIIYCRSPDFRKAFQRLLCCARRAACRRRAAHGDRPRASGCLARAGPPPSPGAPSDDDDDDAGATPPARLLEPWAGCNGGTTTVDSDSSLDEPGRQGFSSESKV

Regarding `O=C1O[C@H]([C@@H](O)CO)C(O)=C1O`, the AC50 in assay [1] was 8.76 µM (active).

Take `C[C@]12CC[C@@H]3c4ccc(O)cc4CC[C@H]3[C@@H]1CCC2=O`: the result in [2] and in [3] was inactive.

`NCc1cccc(C2CCN(C(=O)c3ccc(C#Cc4ccccc4F)o3)CC2)c1`: the AC50 was 10.2 µM (active) in assay [2]; 13.6 µM (active) in [4]; 4.96 µM (active) in assay [5]; 8.02 µM (active) in [6]; 21.5 µM (active) in [7]; 2.56 µM (active) in assay [8]. Also, the AC50 in assay [3] was 17.6 µM (active); in [9], 14.8 µM (active); in assay [11] it was 25 µM (active); in assay [12], 14.4 µM (active). Also, the compound was classed as inactive in [10].

Take `CN(C)c1ccc(C(=C2C=CC(=[N+](C)C)C=C2)c2ccc(N(C)C)cc2)cc1`: the concentration at half-maximal activity (AC50) in assay [2] was 8.5 µM (active); in [13], 21.8 µM (active); in assay [4] it was 10.8 µM (active); in assay [6] it was 18.5 µM (active); in assay [7], 4.81 µM (active); in assay [8], 2.5 µM (active). For the same compound, the AC50 in [14] is 12.3 µM (active); in [15] it was 10.3 µM (active); in assay [3] it was 7.22 µM (active); in assay [9], 25 µM (active); in assay [10], 20.9 µM (active); in assay [16], 17.3 µM (active). Moreover, the AC50 in [12] was 1.15 µM (active); in assay [17], 23 µM (active).

With `CCN(CC)C(=O)c1cc(S(=O)(=O)Cc2ccccc2)c(N2CCC(c3ccccc3)CC2)cc1N(CC)CCN(C)C`, the AC50 was 14.2 µM (active) in assay [2]; 7.94 µM (active) in [6]; 10.3 µM (active) in assay [8]; 11.3 µM (active) in assay [9]; 17.8 µM (active) in assay [10]; 6.1 µM (active) in assay [11]. Besides, the AC50 in assay [12] was 15.2 µM (active). Besides, the outcome in assay [1] was inactive.

Regarding `Cc1cc(F)ccc1-c1cc(N2CC[C@@H](O)[C@H]2CO)ncc1N(C)C(=O)C(C)(C)c1cc(C(F)(F)F)cc(C(F)(F)F)c1`, the concentration at half-maximal activity (AC50) in assay [2] is 15.8 µM (active); in assay [4] it was 4.08 µM (active); in assay [7] it was 20.4 µM (active).

As usually defined, the AC50 is the concentration giving half of the maximal activity seen.
